# Experimental data reported in the antibiotic and cytotoxicity screens of Wong et al. (2023).
# Among all 39,000 compounds or so, about 1,500 (3.8%) were called active. For the sample, actives were picked, then their nearest neighbours and some compounds at random.
# Tested on: HSkMC (human skeletal muscle cells)
# Assay: cytotoxicity call (relative viability < 0.9)
# Conditions: 10 µM
row,Compound,cytotoxicity call
1,C[C@@H]1CN([C@H](C)CO)C(=O)c2cc(NC(=O)C3CCCCC3)ccc2O[C@@H](C)CCCCO[C@H]1CN(C)S(=O)(=O)c1cccs1,inactive
2,Cc1ccc(S(=O)(=O)Nc2ccc3c(c2)C(=O)N([C@H](C)CO)C[C@H](C)[C@H](CN(C)C(=O)Nc2ccc(F)cc2)OCCCC[C@H](C)O3)cc1,inactive
3,Cc1ccc(S(=O)(=O)N(C)C[C@H]2Oc3c(NC(=O)Nc4ccc(C(F)(F)F)cc4)cccc3C(=O)N([C@H](C)CO)C[C@@H]2C)cc1,inactive
4,O=C(C[C@H]1C[C@@H]2c3cc(NC(=O)Nc4ccc(C(F)(F)F)cc4)ccc3O[C@@H]2[C@@H](CO)O1)NCc1cc(F)ccc1F,active
5,C[C@@H]1CCCCO[C@H](CN(C)CC2CCCCC2)[C@H](C)CN([C@@H](C)CO)C(=O)c2cc(NC(=O)Nc3cccc4ccccc34)ccc2O1,active
6,COc1cc(/C=C/C(=O)NCCCNC(=O)/C=C/c2cc(OC)c(OC)c(OC)c2)cc(OC)c1OC,inactive
7,CO[C@@H]1CN(C)C(=O)c2ccc(NC(=O)C3CCOCC3)cc2OC[C@@H](C)N(C(=O)C2CCOCC2)C[C@H]1C,inactive
8,C[C@H]1CCCCO[C@H](CN(C)C(=O)C2CCCCC2)[C@@H](C)CN([C@@H](C)CO)C(=O)c2cc(NS(=O)(=O)c3cccs3)ccc2O1,inactive
9,C[C@@H]1CN([C@@H](C)CO)C(=O)Cc2cc(NC(=O)Nc3ccc(C(F)(F)F)cc3)ccc2O[C@@H]1CN(C)S(=O)(=O)c1ccc(Cl)cc1,active
10,COc1ccc2c3c(n(c2c1)C)[C@H](CO)N(C[C@]13CCN(CC1)C(=O)c1ccccc1F)C(=O)Nc1ccccc1F,inactive
11,CCCN1C[C@H](C(=O)O)CCC1=O,inactive
12,Cc1ccccc1S(=O)(=O)N1C[C@@H](O)COC[C@@H]2O[C@H](CC(=O)N3CCOCC3)CC[C@H]21,inactive
13,C[C@H](CO)N1C[C@H](C)[C@H](CN(C)C(=O)Nc2ccc(C(F)(F)F)cc2)OCCCC[C@H](C)Oc2ccc(NC(=O)c3ccccc3)cc2C1=O,inactive
14,COc1ccc(S(=O)(=O)Nc2ccc3c(c2)C(=O)N([C@H](C)CO)C[C@@H](C)[C@@H](CN(C)Cc2ccc(C(F)(F)F)cc2)OCCCC[C@H](C)O3)cc1,inactive
15,C[C@@H]1CN([C@@H](C)CO)C(=O)Cc2cc(NC(=O)Cn3cnnn3)ccc2O[C@@H]1CN(C)CC1CC1,inactive
16,CCCCCCCCCC(=O)N[C@@H](Cc1c[nH]c2ccccc12)C(=O)N[C@H](CC(N)=O)C(=O)N[C@@H](CC(=O)O)C(=O)N[C@@H]1C(=O)NCC(=O)N[C@@H](CCCN)C(=O)N[C@@H](CC(=O)O)C(=O)N[C@H](C)C(=O)N[C@@H](CC(=O)O)C(=O)NCC(=O)N[C@H](CO)C(=O)N[C@@H]([C@H](C)CC(=O)O)C(=O)N[C@@H](CC(=O)c2ccccc2N)C(=O)O[C@@H]1C,inactive
17,COc1ccc(NC(=O)Nc2ccc3c(c2)CC(=O)N([C@@H](C)CO)C[C@H](C)[C@H](CN(C)Cc2ccc(-c4ccccc4)cc2)O3)cc1,inactive
18,COc1ccc(-c2oc3c(CC=C(C)C)c(OC4OC(CO)C(O)C(O)C4O)cc(O)c3c(=O)c2OC2OC(C)C(O)C(O)C2O)cc1 (centres undefined),inactive
19,Cc1ccc(S(=O)(=O)Nc2ccc3c(c2)C(=O)N([C@@H](C)CO)C[C@@H](C)[C@@H](CN(C)C(=O)c2ccccc2)OCCCC[C@@H](C)O3)cc1,inactive
20,O=C(O)/C=C/C(=O)O,inactive
21,Cc1noc(C)c1NC(=O)N(C)C[C@H]1Oc2c(NC(=O)NC(C)C)cccc2C(=O)N([C@@H](C)CO)C[C@@H]1C,inactive
22,O=C1NC[C@@H](c2ccccc2)OC(=O)[C@H](Cc2ccc(F)cc2)CCC=CC[C@@H]1CC(=O)N(CCO)Cc1ccccc1,inactive
23,C[C@@H]1CN([C@@H](C)CO)C(=O)c2cc(NC(=O)Cc3ccccc3)ccc2O[C@@H](C)CCCCO[C@H]1CN(C)Cc1ccc(C(F)(F)F)cc1,inactive
24,CC1(C)C=Cc2c(nc3ccccc3c2NCc2ccccc2)C1,inactive
25,COCC(=O)N1C[C@H](C)[C@H](OC)CN(C)C(=O)c2cc(NC(=O)c3cc(C)on3)ccc2OC[C@@H]1C,inactive

row,Compound,cytotoxicity call
1,C[C@@H]1CCCCO[C@H](CN(C)CC2CCCCC2)[C@@H](C)CN([C@H](C)CO)C(=O)c2cc(NC(=O)Nc3ccc(C(F)(F)F)cc3)ccc2O1,active
2,C[C@H]1CCCCO[C@H](CN(C)Cc2ccncc2)[C@@H](C)CN([C@@H](C)CO)C(=O)c2cc(NS(=O)(=O)c3ccc(Cl)cc3)ccc2O1,inactive
3,C[C@H](CO)N1C[C@H](C)[C@H](CN(C)Cc2ccccc2)Oc2ncc(-c3cccc(C(F)(F)F)c3)cc2C1=O,inactive
4,C[C@H](CO)N1C[C@H](C)[C@@H](CN(C)C(=O)Nc2cccc3ccccc23)OCCCC[C@H](C)Oc2ccc(NC(=O)NC3CCCCC3)cc2C1=O,active
5,CC(C)(C)c1cc(NC(=O)Nc2ccc(-c3cn4c(n3)sc3cc(OCCN5CCOCC5)ccc34)cc2)no1,active
6,C[C@H](CO)N1C[C@H](C)[C@H](CN(C)Cc2ccc(Cl)c(Cl)c2)Oc2ccc(NC(=O)Nc3ccc(F)cc3)cc2C1=O,active
7,C[C@@H]1CCCCO[C@H](CN(C)C(=O)C2CCCCC2)[C@@H](C)CN([C@H](C)CO)C(=O)c2cc(NS(=O)(=O)c3ccc(Cl)cc3)ccc2O1,inactive
8,O=C(C[C@H]1CC[C@H]2[C@@H](COC[C@@H](O)CN2S(=O)(=O)c2ccc(Oc3ccccc3)cc2)O1)NCCN1CCCCC1,inactive
9,COc1ccccc1-c1cccc(-c2nc(C(=O)Nc3nccs3)cc3c2[C@@H](CCO)N(C(=O)CC2CC2)C3)c1,inactive
10,C[C@@H]1CN([C@H](C)CO)C(=O)Cc2cc(NC(=O)Cc3ccccc3)ccc2O[C@H]1CN(C)C(=O)Nc1cccc2ccccc12,inactive
11,C[C@H]1CN([C@@H](C)CO)C(=O)c2cc(NC(=O)Cn3cnnn3)ccc2O[C@H]1CN(C)C(=O)Nc1ccccc1,inactive
12,C[C@H]1CN([C@@H](C)CO)C(=O)c2c(c3ccccc3n2C)-c2ccccc2CO[C@H]1CN(C)C(=O)Nc1ccc(-c2ccccc2)cc1,inactive
13,CCOC(=O)[C@H]1C/C=C/C[C@H](C(=O)OCC)C(=O)O[C@H]2[C@@H](OC)O[C@H](CO)[C@@H](OC(=O)Nc3cccc(F)c3)[C@@H]2OC1=O,active
14,C[C@H]1CN([C@@H](C)CO)C(=O)c2cc(NC(=O)Nc3ccc(F)cc3)ccc2O[C@H]1CN(C)Cc1ccc(Oc2ccccc2)cc1,inactive
15,CCS(=O)(=O)N1CC[C@@H]2CO[C@H](CN3CCN(C)CC3)[C@@H]2C1,inactive
16,C[C@H]1CN([C@@H](C)CO)C(=O)c2cc(C#Cc3ccccn3)cnc2O[C@@H]1CN(C)C(=O)c1cnccn1,inactive
17,C[C@@H]1CN([C@@H](C)CO)C(=O)c2cccc(NS(=O)(=O)c3cn(C)cn3)c2O[C@H]1CN(C)S(=O)(=O)c1cccs1,inactive
18,C[C@@H]1CN([C@H](C)CO)C(=O)Cc2cc(NS(=O)(=O)c3ccccc3)ccc2O[C@H]1CN(C)Cc1ccc(Oc2ccccc2)cc1,inactive
19,C[C@@H]1CN([C@H](C)CO)C(=O)c2cccc(NS(=O)(=O)c3cn(C)cn3)c2O[C@H]1CN(C)C(=O)Nc1ccc2c(c1)OCO2,inactive
20,COc1ccc(NC(=O)N(C)C[C@H]2Oc3c(NC(=O)C4CC4)cccc3C(=O)N([C@@H](C)CO)C[C@@H]2C)cc1,inactive
21,C[C@@H]1CN([C@H](C)CO)C(=O)c2cc(NC(=O)Nc3ccc(C(F)(F)F)cc3)ccc2O[C@@H](C)CCCCO[C@@H]1CN(C)C(=O)NC1CCCCC1,inactive
22,Cc1noc(C)c1NC(=O)Nc1ccc2c(c1)C(=O)N([C@@H](C)CO)C[C@@H](C)[C@@H](CN(C)CC1CCCCC1)OCCCC[C@H](C)O2,inactive
23,C[C@H](CO)N1C[C@H](C)[C@@H](CN(C)Cc2ccc(-c3ccccc3)cc2)Oc2c(NC(=O)CCCCCC(=O)Nc3ccccc3N)cccc2C1=O,inactive
24,C[C@H](CO)N1C[C@H](C)[C@@H](CN(C)C(=O)Nc2ccc(F)cc2)OCCCC[C@H](C)Oc2ccc(NS(=O)(=O)c3cccs3)cc2C1=O,inactive
25,NC(=O)CNC(=O)c1cccc(Cl)c1,inactive

row,Compound,cytotoxicity call
1,CC(C)c1c(O)ccc2c1CCC1C(C)(C)CCCC21C (centres undefined),inactive
2,CC(=O)OCC(=O)NCCCOc1cccc(CN2CCCCC2)c1.Cl,inactive
3,C[C@@H]1CN([C@H](C)CO)C(=O)c2cc(NS(=O)(=O)c3cn(C)cn3)ccc2O[C@@H]1CN(C)Cc1ccc(C(=O)Nc2ccccc2N)cc1,inactive
4,C[C@H](CO)N1C[C@H](C)[C@H](CN(C)Cc2ccc(Cl)c(Cl)c2)Oc2ccc(NC(=O)Cc3ccccc3)cc2C1=O,inactive
5,COc1ccc(S(=O)(=O)Nc2ccc3c(c2)CC(=O)N([C@H](C)CO)C[C@@H](C)[C@@H](CN(C)Cc2ccc(Oc4ccccc4)cc2)O3)cc1,active
6,C[C@@H]1CN([C@@H](C)CO)C(=O)c2ccccc2-c2ccccc2CO[C@@H]1CN(C)C(=O)Nc1ccc(F)cc1,inactive
7,O=C(C[C@H]1C[C@H]2c3cc(NS(=O)(=O)c4ccc(F)cc4)ccc3O[C@H]2[C@@H](CO)O1)NC1CCCCC1,inactive
8,Cc1ccc(S(=O)(=O)Nc2ccc3c(c2)C(=O)N([C@H](C)CO)C[C@@H](C)[C@H](CN(C)S(=O)(=O)c2ccc(F)cc2)OCCCC[C@@H](C)O3)cc1,inactive
9,COC(=O)c1c2oc(c1C(=O)OC)C(=O)N[C@@H](Cc1ccccc1)Cn1cc(nn1)[C@@H](Cc1ccccc1)NC(=O)N[C@H](CO)CC2,inactive
10,O=C(Nc1ccc([N+](=O)[O-])cc1Cl)c1cc(Cl)ccc1O,active
11,COc1ccc(NC(=O)N(C)C[C@@H]2OCCCC[C@H](C)Oc3ccc(NC(=O)NC4CCCCC4)cc3C(=O)N([C@H](C)CO)C[C@@H]2C)cc1,inactive
12,C[C@@H]1CN([C@H](C)CO)C(=O)c2ccccc2-c2ccccc2CO[C@@H]1CN(C)Cc1ccc(Oc2ccccc2)cc1,inactive
13,COc1ccc(S(=O)(=O)Nc2ccc3c(c2)CC(=O)N([C@@H](C)CO)C[C@@H](C)[C@@H](CN(C)Cc2ccc(Cl)c(Cl)c2)O3)cc1,active
14,Cc1noc(C)c1NC(=O)N(C)C[C@H]1OCCCC[C@@H](C)Oc2ccc(NS(=O)(=O)c3cccs3)cc2C(=O)N([C@H](C)CO)C[C@@H]1C,inactive
15,COc1ccc(OC)c(CCNC(=O)CN)c1,inactive
16,C[C@H]1CCCCO[C@H](CN(C)Cc2ccc(C(F)(F)F)cc2)[C@@H](C)CN([C@@H](C)CO)C(=O)c2cc(NC(=O)Nc3ccccc3)ccc2O1,active
17,Cc1cc(C(C)(C)C)c(O)c(C(C)(C)C)c1,active
18,C[C@H]1CN([C@@H](C)CO)C(=O)c2cccc(NC(=O)C3CCOCC3)c2O[C@H]1CN(C)S(=O)(=O)c1cn(C)cn1,inactive
19,C[C@@H]1CCN(C(=O)[C@H](CCCNC(=N)N)NS(=O)(=O)c2cccc3c2NC[C@H](C)C3)[C@@H](C(=O)O)C1,inactive
20,CN(C)C(=O)C[C@@H]1CC[C@@H]2[C@H](COC[C@H](O)CN2S(=O)(=O)c2ccc(Oc3ccccc3)cc2)O1,inactive
21,COc1cccc2c1C(=O)c1c(O)c3c(c(O)c1C2=O)CC(O)(C(=O)CO)CC3OC1CC(N)C(O)C(C)O1.Cl (centres undefined),inactive
22,C[C@H](CO)N1C[C@H](C)[C@H](CN(C)CC2CCOCC2)Oc2ncc(C#CCc3ccccc3)cc2C1=O,inactive
23,C[C@H]1CN([C@@H](C)CO)C(=O)Cc2cc(NC(=O)Cc3ccccc3)ccc2O[C@H]1CN(C)C(=O)Nc1cccc2ccccc12,inactive
24,COc1ccc(CN(C)C[C@H]2OCCCC[C@@H](C)Oc3ccc(NC(=O)Nc4ccc(F)cc4)cc3C(=O)N([C@H](C)CO)C[C@H]2C)cc1,active
